# Results reported in PubChem BioAssay (NCATS).
# Records with an inconclusive call do not appear. Where a call stands in place of a potency, no number is given. Calls of active or inactive are those of the source. The call rests on the fitted dose curve; in most records, active means well fitted inhibition curve with a large enough effect; inconclusive means small, poorly fitted or top-dose-only effect; inactive means no such curve, though single readings can be large or run the other way.
# Key:
# [1] = tested on: Zika virus NS2B-NS3 protease (unlinked complex); assay: Primary screen GU Rhodamine qHTS for Zika virus inhibitors: Unlinked NS2B-NS3 protease assay (AID 1347159); further: nearly all actives have a fitted effect of over 60% in size
# Procedure, shortened: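 Percent inhibition came from the 15-min rise in Rhodamine110 fluorescence (1.5 microM substrate, ~15% conversion), normalized to no-inhibitor and no-enzyme wells and Hill-fitted. Unlinked protease, 25 nM, pH 8.0 Tris buffer; compounds up to 114 microM, 15-min preincubation.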
# [2] = tested on: Zika virus NS2B-NS3 protease (linked construct); assay: Primary screen NINDS Rhodamine qHTS for Zika virus inhibitors (AID 1347160); further: nearly all actives have a fitted effect of over 55% in size
# Procedure, shortened: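 Rhodamine110-peptide cleavage (1.5 µM substrate) by 25 nM linked NS2B-NS3 enzyme at pH 8.0 (Tris, Tween 20), after 15 min RT preincubation with compounds; 15-min fluorescence change normalized to controls and Hill-fitted.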
Compound,Potency [1],Potency [2]
COc1ccc(Cl)c(Nc2ncnc3cc(OCC4CCN(C)CC4)c(OC)cc23)c1,inactive,inactive
C#CCNCc1cc2cc(OCc3ccccc3)ccc2[nH]1,inactive,inactive
COCC(c1ccc(C(F)(F)F)cc1)N1CCN(C2(C)CCN(C(=O)c3c(C)ncnc3C)CC2)CC1C (stereo not given),inactive,inactive
CO[C@H]1[C@@H](O)[C@H](O[C@H]2CC[C@@]3(C)C(CCC4C3CC[C@]35COC6(COC(=O)C6)C3CCC45O)C2)O[C@@H](C)[C@@H]1OC1OC(CO)C(OC2OC(CO)C(O)C(O)C2O)C(O)C1O (stereo not given in full),inactive,inactive
C=C(C)C(=O)O[C@H]1C[C@@](C)(O)C2(O)CCC(C)(/C=C3/OC(=O)C(COC)=C31)O2 (stereo not given in full),inactive,inactive
CC(=O)OC1CC(C)(C(=O)O)CC2C3=CC(=O)C4C5(C)CCC(OC6OC(C(=O)O)C(O)C(O)C6OC6OC(C(=O)O)C(O)C(O)C6O)C(C)(C)C5CCC4(C)C3(C)CCC12C (stereo not given),inactive,inactive
COc1ccc2[nH]c(=O)c3c(c2c1)OC(C)(C)C=C3,inactive,inactive
CC(=O)O[C@@H]1CC[C@@]2(C)[C@H](CC[C@@H]3[C@@H]2C[C@H](OC(C)=O)[C@]2(C)[C@@H](C(C)=O)CC[C@@H]32)C1,inactive,inactive
Nc1nc(O)c(C2=C3C(=Nc4ccccc43)C(=O)NCC2)[nH]1,inactive,inactive
C=C1/C(=C/C=C2\CCC[C@]3(C)[C@@H]([C@H](C)CC[C@@H](O)C(C)(C)O)CC[C@@H]23)C[C@@H](O)C[C@@H]1O,inactive,inactive
